In the library only some 27% were active in any assay of this set; here they are far more common.
CYP2C9 act – human CYP2C9 activators, primary screen, biochemical, luminescence. recombinant CYP2C9, luciferin-H conversion; active compounds read high; factor 1 = untreated enzyme, 0 = blocked. AID 1024, 2008. activation factor at 5 µM. 96,000 tested, 1.4% active. Cytochrome P450 2C9 (Homo sapiens), P11712;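 active means activation factor of 2 or more for CYP2C9 at a 5 µM dose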
Target sequence (P11712 whole entry, looked up): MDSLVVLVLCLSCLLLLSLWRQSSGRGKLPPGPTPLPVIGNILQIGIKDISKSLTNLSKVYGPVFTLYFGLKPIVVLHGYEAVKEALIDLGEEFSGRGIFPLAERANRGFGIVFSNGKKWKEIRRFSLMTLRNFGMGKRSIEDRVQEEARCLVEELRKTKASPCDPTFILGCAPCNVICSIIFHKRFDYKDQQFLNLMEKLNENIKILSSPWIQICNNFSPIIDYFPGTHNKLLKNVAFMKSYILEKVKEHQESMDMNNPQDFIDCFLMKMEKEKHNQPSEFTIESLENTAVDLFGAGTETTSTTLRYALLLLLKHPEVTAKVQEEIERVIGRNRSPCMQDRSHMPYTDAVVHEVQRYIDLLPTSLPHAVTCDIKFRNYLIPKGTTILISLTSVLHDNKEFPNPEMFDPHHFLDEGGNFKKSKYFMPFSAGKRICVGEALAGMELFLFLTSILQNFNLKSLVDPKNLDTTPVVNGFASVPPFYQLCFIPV
Cav32 inh – Cav3.2 calcium influx blockers – cell-based, Fluo-4 calcium fluorescence, FDSS, MLSMR library, primary screen. Voltage-dependent T-type calcium channel subunit alpha-1H (Homo sapiens), O95180. Cav3.2-expressing cells; active compounds read low. B-score at 10 µM. 100,000 tested, 4% active. AID 449739, 2010;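 active means single-dose well whose peak fluorescence ratio is a statistical outlier from its plate by either plate-standardised score or position-corrected B-score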
CYP2C9 inh – blockers of cytochrome P450 2C9 activity – biochemical, luminescence, ADME assay, primary screen; P11712; CYP2C9 Supersomes, luciferin-H conversion; inhibition, % at 5 µM; 96,000 tested, 20% active; AID 777, 2007;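 active means blocking of liver enzyme CYP2C9 beyond about 50% at 5 µM, limit read from the data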
PTK2B oligo ant – antagonists of Pyk2 self-association, primary screen, Q293 cells, FERM NanoBiT luminescence, HTS. Protein-tyrosine kinase 2-beta (Homo sapiens), Q14289. active compounds read low. AID 1347419, 2020. z-score (the deposit names both 25 µM and 10 µM). 99,000 tested, 0.83% active;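 active means Z-score of -3 or lower, scaled per plate to the spread of control and sample wells; inactive means z-score above -3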;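 further: negative z-score means lost luminescence so less FERM oligomerization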
CYP2C19 inh – blockers of cytochrome P450 2C19 activity – biochemical, luminescence, ADME assay, primary screen. P33261. CYP2C19 Supersomes, luciferin-H EGE luminescence, 30 min. inhibition, % at 5 µM. 96,000 tested, 21% active. AID 778, 2007;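 active means CYP2C19 inhibition above a set limit at 5 µM in the primary screen, cut at about 50% in these data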
CYP2C19 act – human CYP2C19 activators, primary screen, biochemical, luminescence. Cytochrome P450 2C19 (Homo sapiens), P33261. recombinant CYP2C19, luciferin-H EGE luminescence; active compounds read high; 0 = fully inhibited enzyme, 1 = untreated enzyme. activation factor at 5 µM. 96,000 tested, under 10 active;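 active means activation factor of at least 2 at 5 µM in the primary screen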
Each line names hits and unclear results; the compound was inactive in the other large screens.

COc1cc(-c2nnc(COC(=O)c3cc(C)nc4ccc(C)cc34)o2)cc(OC)c1OC	CYP2C9 inh 88, CYP2C19 inh 90
C=C(C)C(=O)Nc1cccc(C2=NOC3(C2)C[C@@H](C(N)=O)N(C(=O)/C=C/C=C/C)C3)c1 (stereo partly drawn)	none (no result: CYP2C9 act, CYP2C9 inh, PTK2B oligo ant, CYP2C19 inh, CYP2C19 act)
COC(=O)C1CSC(C(=O)OC)N1C(=O)Nc1ccc(Cl)cc1 (stereo not drawn)	CYP2C19 inh 69.4
CC(=O)c1ccc(-c2cc([C@H]3[C@H]4C=CC[C@@H](C)[C@@H]4C(=O)N3Cc3ccccc3)ccc2F)cc1	none (no result: CYP2C9 act, CYP2C9 inh, PTK2B oligo ant, CYP2C19 inh, CYP2C19 act)
NC(=O)c1ccc(NC(=O)CSC2=Nc3ccccc3C3CC=NN23)cc1 (stereo not drawn)	none
Cc1c(C(=O)NCc2ccc3c(c2)cc(C)n3C)cccc1[N+](=O)[O-]	none (no result: CYP2C9 act, CYP2C9 inh, PTK2B oligo ant, CYP2C19 inh, CYP2C19 act)
COc1ccc(N2C(=O)CSC2c2ccc3c(c2)OCO3)c(OC)c1 (stereo not drawn)	CYP2C19 inh 84
Cn1c(N)c(C(=O)NCc2ccccc2Cl)sc1=S	none
COc1ccc(CCN2C(=O)C3C4CC(C5C(C(=O)N/N=C\c6ccc(Cl)cc6)=NOC45)C3C2=O)cc1OC (stereo not drawn)	none
Clc1ccccc1CSc1cc2c(nn1)-c1ccccc1CC2	none (no result: Cav32 inh)
CCCSc1nnc(-c2c[nH]c3ccccc23)n1CC	CYP2C19 inh 89 (no result: PTK2B oligo ant)
COc1ccc(S(=O)(=O)N2CCCC(C(=O)Nc3cccc(C(C)=O)c3)C2)cc1 (stereo not drawn)	none (no result: Cav32 inh)
COc1cccc(NC(=O)CSCc2n[nH]c(=O)[nH]2)c1	none
Cc1ccccc1N=C(NOCc1ccccc1)c1nonc1N	Cav32 inh -6.6 (no result: CYP2C9 act, CYP2C9 inh, CYP2C19 inh, CYP2C19 act)
COc1cccc(N=Nc2c(N)[nH]n3c(=O)cc(-c4ccccc4)nc23)c1	PTK2B oligo ant -3.6 (no result: Cav32 inh)
CCNS(=O)(=O)c1ccc(NC(=O)Cn2nc(C(F)(F)F)cc2C)cc1	CYP2C9 inh 56.6
O=C(Nc1nnc(C2CC2)s1)c1cc(-c2ccccc2)nn1-c1ccccc1	PTK2B oligo ant -3.2 (no result: Cav32 inh)
CCCCn1c(SCC(=O)N2CCCC2)nnc1-c1ccccc1	CYP2C19 inh 51.9
CCn1c(=O)n(CC)c2cc(S(N)(=O)=O)ccc21	none (no result: PTK2B oligo ant)
O=C(CSCc1ccccc1)N1CCN(C(=O)c2ccco2)CC1	none (no result: CYP2C9 act, CYP2C9 inh, CYP2C19 inh, CYP2C19 act)
O=C(CSc1ncn(-c2ccccc2)n1)Nc1nc2c(s1)CCCC2	Cav32 inh -4.24, CYP2C9 inh 64.0
Cn1c(=O)c2c(SCc3ccccn3)nc(CC(C)(C)C)nc2n(C)c1=O	Cav32 inh -5.88, CYP2C9 inh 82.5 (no result: PTK2B oligo ant)
S=c1nc(C2CCCCC2)[nH][nH]1	none
COc1cccc(-c2noc(C3CCCN(C(=O)Cc4ccccc4)C3)n2)c1 (stereo not drawn)	none
Cc1nn(-c2ccccc2)c2sc(C(=O)N3CCOCC3)cc12	none (no result: CYP2C9 act, CYP2C9 inh, CYP2C19 inh, CYP2C19 act)
CCN(CC)C(=O)CSc1nc2ncc(Cl)cc2[nH]1	CYP2C19 inh 52 (no result: Cav32 inh)
CC(=O)Nc1nc(COc2ccccc2)cs1	CYP2C9 inh 59, CYP2C19 inh 89
Cc1nc2sc(C(c3cccs3)N3CCC4(CC3)OCCO4)c(O)n2n1 (stereo not drawn)	none (no result: CYP2C9 act, CYP2C9 inh, CYP2C19 inh, CYP2C19 act)
CC(C)COc1ccc(/C=C2/Sc3ccccc3C2=O)cc1	none
CCOC(=O)CSc1nc2c(cnn2-c2ccc(C)cc2)c(=O)[nH]1	none
CCOc1ccccc1N(CC(=O)Nc1ccc(C)cc1)S(C)(=O)=O	CYP2C19 inh 71 (no result: Cav32 inh)
Cc1cc(-c2ccco2)n(CC(=O)NCc2ccccc2)n1	CYP2C19 inh 75 (no result: PTK2B oligo ant)
COc1cc(NC(=O)CSc2ncccc2C(=O)OC(C)C)cc(OC)c1	CYP2C9 inh 51, CYP2C19 inh 70
COC(=O)/C=C1/S/C(=N/NC(=O)c2ccccc2C)NC1=O	CYP2C9 inh 78.3
COc1ccc(S(=O)(=O)N2CCC(C(=O)Nc3cccc(Cl)c3)CC2)cc1OC	CYP2C19 inh 53
COc1ccc(C(C(=O)NC2CCCCC2)N(C(=O)c2sc(C)nc2C)c2ccccc2C)cc1 (stereo not drawn)	none
CCCCN(CCCC)c1nc2ccccc2nc1NS(=O)(=O)c1ccc(NC(C)=O)cc1	CYP2C9 inh 64.2
COc1ccccc1CNC(=O)C(CCSC)NS(=O)(=O)c1ccc2c(c1)oc(=O)n2C (stereo not drawn)	CYP2C19 inh 90.7 (no result: Cav32 inh)
CCOC(=O)C1C(=O)CC(C)(O)C(C(=O)OCC)C1c1ccco1 (stereo not drawn)	none
O=S(NCc1ccco1)C12CC3CC(CC(C3)C1)C2 (stereo not drawn)	none (no result: CYP2C9 act, CYP2C9 inh, CYP2C19 inh, CYP2C19 act)
COC(=O)c1onc(C(=O)c2ccccc2)c1C(=O)OC	CYP2C9 inh 51, CYP2C19 inh 62
CC(C)(C)Nc1nc2nonc2nc1NC(C)(C)C	none
CCc1ccc(N(CC(=O)NC)S(C)(=O)=O)cc1	none
CCc1ccc(S(=O)(=O)NCCc2csc(-c3ccccc3)n2)s1	Cav32 inh -4.48, CYP2C9 inh 74.2, CYP2C19 inh 92.7
COc1cccc(C2=NOC(C(=O)Nc3cccc(C(C)=O)c3)C2)c1 (stereo not drawn)	none
Cc1c(O)ccc2c3c(c(=O)oc12)CCC(C)C3 (stereo not drawn)	CYP2C19 inh 93
O=C(c1cc(-c2ccc(Cl)cc2Cl)on1)N1CCN(C(=O)c2ccco2)CC1	CYP2C19 inh 58.5
c1ccc(-n2nc3c(ccc4cnnc43)[nH]2)cc1	CYP2C9 inh 60.2
O=C(CSc1ccc(Cl)cc1)OCc1nnc(-c2ccccc2)o1	none
CCN1CCN(CC(O)COc2ccc(Cl)cc2)CC1 (stereo not drawn)	none
COCCNC(=O)c1onc(CCl)c1C(=O)OC	none (no result: PTK2B oligo ant)
Cc1ccc(-c2csc3nc(C)n(N)c(=O)c23)o1	none
COc1cc(-c2nnc(CSc3nc4ccccc4s3)o2)cc(OC)c1OC	CYP2C9 inh 65, CYP2C19 inh 53 (no result: PTK2B oligo ant)
COc1ccc(C)cc1S(=O)(=O)N(C)CC(=O)N1CCCCC1	none (no result: CYP2C9 act, CYP2C9 inh, CYP2C19 inh, CYP2C19 act)
O=C(c1n[nH]c2c1CCCC2)n1ccnc1	CYP2C9 inh 52.5 (no result: PTK2B oligo ant)
Cc1sc2nc(C)n(/N=C/c3ccc(O)cc3)c(=O)c2c1C	none
CCOC(=O)NCc1cc(-c2nn(C)c(=O)c3ccccc23)ccc1C	CYP2C9 inh 78, CYP2C19 inh 69
Cc1nc(CS(=O)(=O)c2ccc(Cl)cc2)cc(N2CCOCC2)n1	CYP2C9 inh 53, CYP2C19 inh 80
Cc1ccc(NCc2nnc(SCC(=O)c3ccc4c(c3)OCCO4)o2)c(C)c1	none
O=c1oc(/C=C/c2ccco2)nc2sc3c(c12)CCC3	none (no result: Cav32 inh)
CC[N+](C)(C)c1cccc(O)c1	none (no result: CYP2C9 act, CYP2C9 inh, PTK2B oligo ant, CYP2C19 inh, CYP2C19 act)
O=C(CC1(C(F)(F)F)OCCO1)Nc1ccc2c(c1)OCO2	CYP2C19 inh 93.7
N#Cc1nc(-c2ccco2)oc1N1CCC(Cc2ccccc2)CC1	CYP2C9 inh 91, CYP2C19 inh 82
CCn1c(COc2ccc(Cl)cc2)nnc1SCc1nc2ccccc2[nH]1	none
